Rows were chosen to be rich in hits. Some 3.4% of all compounds tested hit in one or more screens of this group.
Shn3 3UTR inh: inhibitors of Schnurri-3 3'UTR reporter in osteoblasts; Clone20 osteoblast Shn3 3'UTR firefly luciferase, 24 h; inhibition, % at 12.5 µM; actives 0.52% (n = 360,000);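 active = mean inhibition of at least 75% with every replicate also reaching 75%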
TWEAK-Fn14 inh: inhibitors of TWEAK-Fn14 interaction signaling | actives 2% (n = 360,000) | inhibition, % at 10 µM | TWEAK-stimulated Fn14 reporter cells, luciferase luminescence, 8 h; in the data active = inhibition above about 50%
TROY NFkB inh: TROY signaling inhibition. Q293 LMP1-TROYcd NF-kB luciferase reporter, 4 h. inhibition, % at 10 µM. actives 0.98% (n = 360,000);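 active = compounds whose plate-normalised and pattern-corrected inhibition of the luciferase reporter signal at the single screening dose is 50% or more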
HIF-2a inh: HIF-2a inhibition. actives 0.72% (n = 360,000). 786-0 RCC cells HIF-2a reporter, luciferase luminescence, overnight. inhibition, % at 18.8 µM;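 active = inhibition of the luminescence signal of 40% or more relative to plate controls, in a single-dose primary screen at 18.75 µM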
TRPM1 prom inh: MITF TRPM1 promoter inhibition in SK-MEL-5 cells | SK-MEL-5 TRPM1 promoter luciferase, 24 h | inhibition, % at 12.5 µM | actives 0.83% (n = 330,000);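 active = mean inhibition across replicates of 60% or more, whatever share of single replicates reaches that level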
LMP1 NFkB inh: inhibitors of Epstein-Barr LMP1-induced NF-kappaB reporter; LMP1-induced NF-kappaB luciferase reporter cells, luminescence; inhibition, % at 12.5 µM; actives 0.69% (n = 350,000); in the data active = inhibition above about 41%
Large screens that a line does not name were inactive; ! = not confirmed by another sample.

COc1ccc(C(=O)Oc2c(C)occc2=O)cc1OC	none
COc1ccc(Cl)cc1NC(=O)CN(C)C(=O)c1cc2c(s1)CCCC2	none
COc1cc(CC(=O)N2CCN(S(=O)(=O)c3ccc(C(C)C)cc3)CC2)cc(OC)c1OC	none (no result: TRPM1 prom inh)
NS(=O)(=O)c1ccc(NC2=CC(=O)C(=O)c3ccccc32)cc1	TRPM1 prom inh 77.8
COc1ccc(NC(=O)C2(C)Cc3c(-c4ccc(C(N)=O)cc4)ccnc3O2)cn1 (centres undefined)	none (no result: TRPM1 prom inh, LMP1 NFkB inh)
CCOc1cccc(-c2c(C(=O)N/N=C/c3ccsc3)nnn2-c2nonc2N)c1	none
COc1ccc(OC)c(/C=N/N2CCN(c3ccc(Cl)cc3)CC2)c1	none
COc1ccc(OCC(=O)NNC(=O)c2ccccc2OCc2c(C)noc2C)cc1	none
COC(=O)c1cc(=O)nc(NN=C2c3ccccc3-c3ccccc32)s1	TWEAK-Fn14 inh 60.7 (no result: TRPM1 prom inh, LMP1 NFkB inh)
CCOC(=O)c1c(NC(=O)COC(=O)c2cccc([N+](=O)[O-])c2)sc(C(=O)N(C)C)c1C	none (no result: TRPM1 prom inh)
Oc1ccc(CCNc2ncnc3ccc(Cl)cc23)cc1	Shn3 3UTR inh 88, TWEAK-Fn14 inh 94, TROY NFkB inh 56
CC(C)C[C@H]1CN([C@@H](CC(C)C)CN2CCCC2CN2C(=S)NC[C@@H]2Cc2ccccc2)C(=S)N1CC1CCCCC1 (some centres undefined)	none (no result: Shn3 3UTR inh, TRPM1 prom inh, LMP1 NFkB inh)
COC(=O)C1=C(C)NC(C)=C([N+](=O)[O-])C1c1ccccc1C(F)(F)F (centres undefined)	Shn3 3UTR inh 93.0!, LMP1 NFkB inh 54.8!
O=C(COC(=O)C1=COCCO1)Nc1ccccc1Oc1ccccc1	TWEAK-Fn14 inh 64
COc1cc(OC)cc(C(=O)N2CCC(N3CCN(c4ccccc4OC)CC3)CC2)c1	TWEAK-Fn14 inh 53, TROY NFkB inh 52
CC(C)=C(NC(=O)c1ccccc1Cl)C(=O)NCCc1nc2ccccc2[nH]1	none (no result: TRPM1 prom inh)
COc1ccc(N2CCN(c3ncnc4c3cnn4-c3ccc(C)cc3C)CC2)cc1	TWEAK-Fn14 inh 68.1
COc1ccc(N2CCN(S(=O)(=O)c3ccc(OC)c(C(=O)N4CCCC4)c3)CC2)cc1	none (no result: TRPM1 prom inh)
COc1ccc(-c2c[n+](CC(=O)c3ccccc3)c3n2CCCCC3)cc1	none
COCC(C)n1c(C)cc(C(=O)COC(=O)c2cnc(Cl)c(Cl)c2)c1C (centres undefined)	none
Cc1nc2ccccn2c1-c1csc(Nc2cccc(O)c2)n1	none
CCOc1cc(CN2CCC(N3CCC(C(=O)NC4CC4)CC3)CC2)ccc1O	none (no result: TRPM1 prom inh)
O=C(OCc1ccccc1)N1CCC2CC1c1ccc(-c3cccc(F)c3)cc12 (centres undefined)	none (no result: TRPM1 prom inh, LMP1 NFkB inh)
Cc1nc2cc(NCc3cc([N+](=O)[O-])ccc3O)ccc2n1Cc1ccccc1	TWEAK-Fn14 inh 53, TROY NFkB inh 80
CCOC(=O)c1sc(NC(=O)CNCc2ccccn2)c(C(=O)OCC)c1C	LMP1 NFkB inh 44.2
CCC(CC)C(=O)Nc1cccc(C(=O)Nc2ccc(S(=O)(=O)Nc3ccc(C)cc3)cc2)c1	TROY NFkB inh 53.7
Cc1ccccc1CN(c1ccc(C(=O)NCc2cccnc2)cc1)S(C)(=O)=O	LMP1 NFkB inh 52.0
CC(=O)c1cccc(NC(=O)COc2cc3oc(=O)c(CC(C)O)c(C)c3cc2Cl)c1 (centres undefined)	TWEAK-Fn14 inh 60
COc1ccc(C=NNc2ccc(S(=O)(=O)Nc3ccccc3C(=O)O)cc2[N+](=O)[O-])c(OC)c1	TROY NFkB inh 59
CCc1nnc(NC(=O)CSc2nc(C)c3c(c2C#N)CCCC3)s1	TWEAK-Fn14 inh 58, TROY NFkB inh 65
COc1ccc(C=C2CCc3ccccc3C2=O)cc1	TWEAK-Fn14 inh 94, TROY NFkB inh 61 (no result: TRPM1 prom inh, LMP1 NFkB inh)
C#CCOCCOCCOCCNc1nc(N2CCN(C(=O)CCCCCCCCCCNC(=O)[C@H](CCCCN)n3cc(C[C@@H](C)CC)nn3)CC2)nc(N2CCN(C(=O)CCCCCCCCCCNC(=O)[C@@H]([C@H](C)O)n3cc(C)nn3)CC2)n1	Shn3 3UTR inh 96, TWEAK-Fn14 inh 106, TROY NFkB inh 90, HIF-2a inh 63, TRPM1 prom inh 94
COc1ccccc1-n1c(-c2ccccc2)c[nH]c1=S	none
Fc1ccccc1/C=C/c1ccc2ccccc2n1	TWEAK-Fn14 inh 89, TROY NFkB inh 59
COc1cccc(/C=c2\s/c(=C\C(=O)C(C)(C)C)[nH]c2=O)c1	TWEAK-Fn14 inh 56
COc1ccc2c(c1)sc1nc(-c3ccccc3)cn12	Shn3 3UTR inh inconclusive, TWEAK-Fn14 inh 103, TROY NFkB inh 84, HIF-2a inh 78, TRPM1 prom inh 91, LMP1 NFkB inh 80
Cc1ccc(NC(=O)Nc2cccnc2)cc1NC(=O)Nc1cccnc1	TWEAK-Fn14 inh 58.0
Cn1c2ccccc2c(=O)c2cc(C#CC3(O)CCCCC3)ccc21	TWEAK-Fn14 inh 89.7, TROY NFkB inh 88.1
O=C(CN1C(=O)c2ccccc2C1=O)NNC1=NS(=O)(=O)c2ccccc21	LMP1 NFkB inh 42
Cc1ccc(/C=N/NC(=O)c2cc3c(ccc4ccccc43)o2)o1	TROY NFkB inh 73
CCCCOc1ccc(N=Cc2ccc[nH]2)cc1	TWEAK-Fn14 inh 67, TROY NFkB inh 73
CCCCN1CNC(=S)N(CCc2ccccc2)C1	none
Cc1cccc(-c2nnc(C(C)Nc3cccc(C(=O)NC4CC4)c3)o2)c1 (centres undefined)	none (no result: TRPM1 prom inh)
CCCCN(C=O)c1c(CC)nc2ccc(C(=O)NCCN(C)C)cn12	none (no result: TRPM1 prom inh, LMP1 NFkB inh)
O=C(c1cc2sccc2n1Cc1ccc(F)cc1)N1CCN(c2nc3ccccc3s2)CC1	TWEAK-Fn14 inh 64.8
COc1ccc2c(c1)C=C(CN1CCC(CO)(CCc3ccccc3)CC1)CO2	none
COc1ccc(NC(=O)Nc2cccnc2)cc1	none
O=C(Nc1cccc(S(=O)(=O)N2CCCC2)c1)[C@@H]1O[C@H](CO)[C@@H](O)[C@H]1O	none (no result: TRPM1 prom inh, LMP1 NFkB inh)
CC(=O)c1ccc(S(=O)(=O)Nc2cccc(-c3ccc4nncn4n3)c2)cc1	LMP1 NFkB inh 58.2
Cc1ccccc1NC(=O)COC(=O)c1ccc(C)c(S(=O)(=O)N2CCCCC2)c1	none (no result: TRPM1 prom inh)

Source: PubChem BioAssay (several laboratories)
